# Earlier results, collected in PubChem BioAssay AID977611.
# In all, about 3,900 compounds went through this assay and about 3,900 (100%) were called active. Cut-off not given; nearly all actives show Kd up to about 4200 µM. The set was probably picked from earlier hits. The list shows a part of the results. Starred links: 1 amine or outer side, 2 acyl side, 3 side chain; linkers in the order of their positions; H or OH if unused. *1 amine or outer side, *2 acyl side, *3 side chain or, on linkers, in order; H or OH if unused. Where a SMILES comes first, the peptide text is derived from it. Non-standard residues stand in square brackets, D forms with d. Square brackets hold non-standard residues; d marks the D form. Residues, ends and D or L forms follow the SMILES beside them. Peptide text beside a SMILES is read from it. [ ]: non-standard residue; d: D form. ξ: configuration not given here. X1 = O=C([C@H](Cc1ccc(O[P+](O)(O)O)cc1)N[*:1])[*:2]; Thr(P(OH)3+) = C[C@@H](O[P+](O)(O)O)[C@H](N)C(=O)O; Orn(CH(NH2)2) = NC(N)NCCC[C@H](N)C(=O)O; ξE = NC(CCC(=O)O)C(=O)O
# Test: PubChem AID 977611
# Details: PDB protein-ligand complexes, literature Kd
compound,measurement,setting,value
O=C1C=C(O)C=CC1S(=O)(=O)n1cc2ccc(O)cc2c1 (stereo not drawn),Kd,PDB entry 4mpe,0.426 µM (active)
C/C(O)=[N+](/O)CCC[C@@H]1NC(=O)CNC(=O)CNC(=O)CNC(=O)C(CCCN(O)C(C)O)NC(=O)[C@H](CCCN(O)C(C)O)NC1=O.[Fe] (stereo partly drawn),Kd,"protein: Iron-compound ABC transporter, iron compound-binding protein, PDB entry 4hmq",0.0058 µM (active)
H-APTLPKLPSLS-OH,Kd,"protein: Ankyrin Repeat Domains of Human ANKRA2, PDB entry 3v2o",4.9 µM (active)
H-LLPTLPKLPSL-OH,Kd,"protein: Ankyrin Repeat Domains of Human ANKRA2, PDB entry 3v2x",4.5 µM (active)
C[C@@H](O)[C@H](N)C(=O)N[C@@H](CCCNC(N)N)C(=O)N[C@@H](CO)C(=O)N[C@@H](CCCCN)C(=O)N[C@@H](Cc1ccccc1)C(=O)N[C@@H](Cc1ccccc1)C(=O)N[C@@H](CC(N)=O)C(=O)O (H-T[Orn(CH(NH2)2)]SKFFN-OH),Kd,"protein: C-terminal domain of the Saccharomyces cerevisiae MUTL alpha (MLH1/PMS1) heterodimer, PDB entry 4fmo",2.94 µM (active)
CC(=O)N[C@H](C(=O)N[C@@H](CCCNC(N)N)C(=O)N[C@@H](CO)C(=O)N[C@@H](CCCCN)C(=O)N[C@@H](Cc1ccc(O)cc1)C(=O)N[C@@H](Cc1ccccc1)C(=O)N[C@@H](CCCCN)C(=O)O)C(C)C (Ac-V[Orn(CH(NH2)2)]SKYFK-OH),Kd,"protein: C-terminal domain of the Saccharomyces cerevisiae MUTL alpha (MLH1/PMS1) heterodimer, PDB entry 4fmn",0.75 µM (active)
CC(C)C[C@H](NC(=O)[C@H](C)NC(=O)[C@H](CCC(=O)O)NC(=O)[C@H](CC(=O)O)NC(=O)[C@H](Cc1ccc(O)cc1)NC(=O)[C@H](CO)NC(=O)[C@@H]1CCCN1C(=O)[C@H](CC(C)C)NC(=O)CNC(=O)[C@@H](N)[C@@H](C)O)C(=O)N[C@@H](Cc1cnc[nH]1)C(=O)O (H-TGLPSYDEALH-OH),Kd,"protein: E3 ubiquitin-protein ligase NEDD4, PDB entry 2ez5",3 µM (active)
H-HPVGDADYFEY-OH,Kd,"protein: LA class I histocompatibility antigen, B-35 alpha chain HLA-B 35:01, PDB entry 4pr5",2.2 µM (active)
same,Kd,"protein: MHC class I antigen HLA-B 35:08, PDB entry 4prd",25.4 µM (active)
same,Kd,"protein: MHC class I antigen-Beta-2-microglobulin, PDB entry 4prh",25.4 µM (active)
CC(=O)N[C@@H](Cc1cnc[nH]1)C(=O)N[C@@H](CO)C(=O)N[C@@H](CCCCN)C(=O)N[C@@H](Cc1ccc(O)cc1)C(=O)N1CCC[C@H]1C(=O)N[C@@H](CC(C)C)C(=O)N1CCC[C@H]1C(=O)N1CCC[C@H]1C(=O)N[C@@H](CC(C)C)C(=O)N1CCC[C@H]1C(=O)N[C@@H](CO)C(=O)N[C@@H](CC(C)C)C(N)=O (Ac-HSKYPLPPLPSL-NH2),Kd,"protein: Tyrosine-protein kinase HCK, PDB entry 2oi3",0.23 µM (active)
H-DADTLLHFATESTPD-OH,Kd,"protein: Beta-catenin-interacting protein 1, PDB entry 1t08",3.1 µM (active)
CC(C)C[C@H](NC(=O)[C@H](CC(=O)O)NC(=O)[C@H](Cc1ccc(O)cc1)NC(=O)[C@H](CC(C)C)NC(=O)[C@H](CCC(=O)O)NC(=O)[C@H](Cc1cnc[nH]1)NC(=O)[C@H](CC(C)C)NC(=O)[C@@H](NC(=O)[C@@H]1CCCN1C(=O)[C@@H]1CCCN1)[C@@H](C)O)C(=O)O (H-PPTLHELYDL-OH),Kd,"protein: Retinoblastoma-associated protein, PDB entry 2r7g",0.9 µM (active)
H-EPPLNPHGSARAEVHA-OH,Kd,"protein: WD repeat-containing protein 5, WDR5, PDB entry 4esg",2.76 µM (active)
H-ANPHGAARAEVY-OH,Kd,"protein: WD repeat-containing protein 5, WDR5, PDB entry 4erz",0.088 µM (active)
H-HPVGEADYFEY-OH,Kd,"protein: MHC class I antigen-Beta-2-microglobulin, PDB entry 4pri",93.2 µM (active)
H-HPVAEADYFEY-OH,Kd,"protein: HLA class I histocompatibility antigen, B-35 alpha chain, PDB entry 4prn",2.2 µM (active)
same,Kd,"protein: MHC class I antigen HLA-B 35:08, PDB entry 4prb",132 µM (active)
H-TLVSMPPLPGLDLAGS-OH,Kd,"protein: Ankyrin Repeat Domains of Human DNA-binding protein RFXANK, PDB entry 3v30",184 µM (active)
CC[C@H](C)[C@H](NC(=O)[C@H](Cc1ccc(O)cc1)NC(=O)[C@@H](N)C(C)C)C(=O)N[C@@H](Cc1cnc[nH]1)C(=O)N1CCC[C@H]1C(=O)N[C@@H](Cc1ccccc1)C(=O)O,Kd,"protein: Aminopeptidase N, PDB entry 4fys",15 µM (active)
H-HPVGQADYFEY-OH,Kd,"protein: LA class I histocompatibility antigen, B-35 alpha chain HLA-B 35:011, PDB entry 4pra",2.2 µM (active)
same,Kd,"protein: MHC class I antigen HLA-B 35:08, PDB entry 4pre",181 µM (active)
same,Kd,"protein: MHC class I antigen-Beta-2-microglobulin, PDB entry 4prp",2.2 µM (active)
COc1cc(NC(=O)C[C@@]2(C)C[C@H](c3cccc(Cl)c3)[C@@H](c3ccc(Cl)c(F)c3)N([C@H](CS(=O)(=O)C(C)(C)C)C3CC3)C2=O)ccc1C(=O)O,Kd,"protein: E3 ubiquitin-protein ligase Mdm2, PDB entry 4wt2",3.8e-05 µM (active)
CSCC[C@H](NC(=O)[C@H](CC(C)C)NC(=O)[C@H](CCCNC(N)N)NC(=O)[C@@H](N)CC(N)=O)C(=O)N[C@@H](CC(C)C)C(=O)N[C@H](C(=O)NCC(=O)O)[C@@H](C)O (H-N[Orn(CH(NH2)2)]LMLTG-OH),Kd,"protein: Chaperone protein DnaK, PDB entry 4ezx",1.6 µM (active)
CC(C)C[C@H](NC(=O)[C@H](CC(C)C)NC(=O)[C@H](CCCNC(N)N)NC(=O)[C@@H](N)CC(N)=O)C(=O)N[C@@H](CC(C)C)C(=O)N[C@H](C(=O)NCC(=O)O)[C@@H](C)O,Kd,"protein: Chaperone protein DnaK, PDB entry 4ezw",1 µM (active)
COc1cc(OC)c2c(=O)[nH]c(-c3cc(C)c(O)c(C)c3)nc2c1,Kd,"protein: Bromodomain-containing protein 2, PDB entry 4mr5",0.251 µM (active)
same,Kd,"protein: Bromodomain-containing protein 4, PDB entry 4mr3",1.14 µM (active)
COc1ccc(Nc2nc3cc(C(=O)O)ccc3n2Cc2ccccc2C(F)(F)F)cc1F,Kd,"protein: KINESIN-LIKE PROTEIN KIF11, PDB entry 3zcw",0.65 µM (active)
C[C@@H](O)[C@H](NC(=O)[C@H](CC(N)=O)NC(=O)[C@@H](N)CCCNC(N)N)C(=O)N[C@@H](CC(N)=O)C(=O)N[C@@H](CCC(=O)O)C(=O)N[C@@H](Cc1ccc(O[P+](O)(O)O)cc1)C(=O)N[C@H](C(=O)N[C@@H](CCC(=O)O)C(=O)NCC(=O)N1CCC[C@H]1C(=O)O)[C@@H](C)O[P+](O)(O)O (H-[Orn(CH(NH2)2)]NTNE[X1][Thr(P(OH)3+)]EGP-OH),Kd,"protein: E3 ubiquitin-protein ligase CBL c-Cbl TKB domain, PDB entry 3ob1",3.83 µM (active)
C[C@@H](O)[C@H](N)C(=O)N[C@@H](CC(N)=O)C(=O)N[C@@H](CCC(=O)O)C(=O)N[C@@H](Cc1ccc(O[P+](O)(O)O)cc1)C(=O)N[C@H](C(=O)N[C@@H](CCC(=O)O)C(=O)NCC(=O)N1CCC[C@H]1C(=O)N[C@H](C(=O)O)[C@@H](C)O)[C@@H](C)O (H-TNE[X1]TEGPT-OH),Kd,"protein: E3 ubiquitin-protein ligase CBL, PDB entry 3bum",0.32 µM (active)
CC(C)C[C@H](NC(=O)[C@H](CC(N)=O)NC(=O)[C@@H](N)CCCNC(N)N)C(=O)N[C@@H](Cc1ccccc1)C(=O)NCC(=O)N1CCC[C@H]1C(=O)O (H-[Orn(CH(NH2)2)]NLFGP-OH),Kd,"protein: phospho-CDK2/cyclin A, PDB entry 1h27",2.5 µM (active)
CC(C)C[C@H](NC(=O)[C@H](CS)NC(=O)[C@H](CCC(=O)O)NC(=O)[C@H](Cc1ccc(O)cc1)NC(=O)CNC(=O)[C@H](Cc1ccc(O)cc1)NC(=O)C(CCC(=O)O)NC(=O)[C@H](CCC(=O)O)NC(=O)[C@@H](N)CC(=O)O)C(=O)N[C@@H](CC(=O)O)C(=O)O (stereo partly drawn) (H-DE[ξE]YGYECLD-OH),Kd,"protein: AP-2 complex subunit mu-1, PDB entry 2pr9",0.0422 µM (active)
CC(C)C[C@H](NC(=O)[C@@H](N)CC(=O)O)C(=O)N[C@@H](Cc1ccc(O)cc1)C(=O)NCC(=O)O (H-DLYG-OH),Kd,"protein: E3 ubiquitin-protein ligase RNF31 HOIP PUB Domain, PDB entry 4p0a",30.3 µM (active)
O[C@@H]1[C@H](O)[C@@H](CO[P+](O)(O)O)O[C@H]1n1cnc2c(NCc3ccco3)ncnc21,Kd,"protein: 2'-deoxynucleoside 5'-phosphate N-hydrolase 1, DNPH1 (RCL), PDB entry 4kxn",0.8 µM (active)
CNc1ncnc2c1ncn2[C@@H]1O[C@H](CO)[C@@H](O)[C@H]1O,Kd,"protein: YTH domain-containing family protein 2 YTH-YTHDF2, PDB entry 4rdn",1.2 µM (active)
CC(C)=CCNc1ncnc2c1ncn2[C@@H]1O[C@H](CO[P+](O)(O)O)[C@@H](O)[C@H]1O,Kd,"protein: 2'-deoxynucleoside 5'-phosphate N-hydrolase 1, DNPH1 (RCL), PDB entry 4kxm",2.6 µM (active)
CCc1cn([C@@H]2O[C@H](CO)[C@@H](O)[C@H]2O)c2ncnc(N)c12,Kd,"protein: Adenosine kinase ADK, PDB entry 4pvv",0.33 µM (active)
